# PubChem BioAssay (EPA / NIEHS)
# Results filed as inconclusive are left out. The source made the active and inactive calls. How the source made its calls, unless noted: active means hit-call score of the fitted dose curve at least 0.9, where 1 is the maximum; inactive means score below 0.9.
# Tests used:
# [1] = molecular target: human Retinoid X Receptor beta (RXRb), RXRB (gene 6257) (UniProt P28702); test: ATG_RXRb_TRANS: Attagene TRANS-FACTORIAL HepG2 Assay for human Retinoid X Receptor beta (RXRb) (AID 2283013; active means hit-call score of the fitted dose curve at least 0.9, where 1 is the maximum)
# Sequence of human Retinoid X Receptor beta (RXRb), RXRB (gene 6257) (P28702 whole entry, looked up, the tested form may be a part): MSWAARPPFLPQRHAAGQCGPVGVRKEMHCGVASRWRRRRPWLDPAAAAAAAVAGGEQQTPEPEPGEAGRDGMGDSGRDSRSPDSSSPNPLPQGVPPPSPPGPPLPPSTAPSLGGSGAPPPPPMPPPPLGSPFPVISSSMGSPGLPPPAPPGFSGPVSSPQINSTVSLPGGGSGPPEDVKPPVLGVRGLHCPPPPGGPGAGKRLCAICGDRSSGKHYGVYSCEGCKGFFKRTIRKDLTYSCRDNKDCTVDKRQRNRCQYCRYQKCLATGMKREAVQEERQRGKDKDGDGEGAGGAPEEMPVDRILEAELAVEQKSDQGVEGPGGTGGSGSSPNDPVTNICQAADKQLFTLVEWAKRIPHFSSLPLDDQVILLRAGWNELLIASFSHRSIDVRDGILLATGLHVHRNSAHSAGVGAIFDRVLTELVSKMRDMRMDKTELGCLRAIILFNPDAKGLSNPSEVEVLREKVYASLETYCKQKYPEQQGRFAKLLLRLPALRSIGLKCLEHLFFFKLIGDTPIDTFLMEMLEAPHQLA
# Method in brief: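 Read-out: reporter mRNA induction via RT-PCR plus capillary electrophoresis fluorescence, analysed as signal increase relative to DMSO. Cells were human HepG2, transiently transfected with GAL4-UAS reporter constructs and chimeric receptor-Gal4 fusions, dosed for 24 h.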
# [2] = read-out: E-selectin (Homo sapiens) (UniProt P16581); test: BSK_3C_Eselectin: BioMAP Diversity Plus: 3C Assay for Eselectin Biomarker Activity (AID 2283015); settings: primary human endothelial cells (HUVEC); actives raise or lower the signal;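 on outcome: cell surface E-selectin protein quantified by ELISA 24 h after dosing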
# Method in brief: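 E-selectin ELISA readout, fitted bidirectionally relative to DMSO, taken 24 h post-dosing in HUVEC cultures of the 3C system. Overt cytotoxicity tracked with sulforhodamine B staining of parallel wells.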
# [3] = read-out: Interleukin-1 alpha (IL1a), IL1A (gene 3552); test: BSK_BE3C_IL1a: BioMAP Diversity Plus: BE3C Assay for Interleukin-1 alpha (IL1a) Biomarker Activity (AID 2283016); settings: primary human bronchial epithelial cells; actives raise or lower the signal
# Method in brief: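 ELISA read-out of IL-1a from human lung bronchial epithelial primary cells, 24 h post-dose. Gain or loss of signal fitted relative to DMSO negative control.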
# [4] = read-out: Monocyte Chemoattractant Protein-1 (MCP1), CCL2 (gene 6347); test: BSK_3C_MCP1: BioMAP Diversity Plus: 3C Assay for Monocyte Chemoattractant Protein-1 (MCP1) Biomarker Activity (AID 2283017); settings: primary human endothelial cells (HUVEC); actives raise or lower the signal
# Method in brief: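 MCP-1 was measured by ELISA 24 h after dosing in primary HUVEC 3C cultures and fitted in both directions relative to DMSO; cytotoxicity was checked by SRB total-protein staining in parallel wells.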
# [5] = read-out: Monocyte Chemoattractant Protein-1 (MCP1), CCL2 (gene 6347); test: BSK_4H_MCP1: BioMAP Diversity Plus: 4H Assay for Monocyte Chemoattractant Protein-1 (MCP1) Biomarker Activity (AID 2283018); settings: primary human endothelial cells (HUVEC); actives raise or lower the signal
# Method in brief: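 HUVEC primary cells, 24 h post-dose, MCP-1 by ELISA. Gain or loss of signal fitted bidirectionally vs DMSO baseline. Cytotoxicity: SRB stain (0.1% after 10% TCA fixation), read 560 nm, parallel cultures.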
# [6] = read-out: Human Leukocyte Antigen - DR isotype (HLADR), HLA-DRA (gene 3122); test: BSK_3C_HLADR: BioMAP Diversity Plus: 3C Assay for Human Leukocyte Antigen - DR isotype (HLADR) Biomarker Activity (AID 2283019); settings: primary human endothelial cells (HUVEC); actives raise or lower the signal;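 on outcome: ELISA of cell-surface HLA-DR on HUVEC 24 h after dosing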
# Method in brief: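 Bidirectional fitting against DMSO was applied to the HLA-DR ELISA signal from human umbilical vein endothelial cells, 24 h post-dose. Cytotoxicity came from parallel SRB total-protein staining; 3C proliferation was counted by SRB at 48 h.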
# [7] = read-out: Interleukin-8 (IL8), CXCL8 (gene 3576); test: BSK_3C_IL8: BioMAP Diversity Plus: 3C Assay for Interleukin-8 (IL8) Biomarker Activity (AID 2283020); settings: primary human endothelial cells (HUVEC); actives raise or lower the signal
# Method in brief: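 HUVEC, 3C stimulation; 24 h compound exposure; IL-8 read by ELISA; gain or loss of signal fitted relative to DMSO control.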
# [8] = read-out: Monokine induced gamma interferon (MIG), CXCL9 (gene 4283); test: BSK_3C_MIG: BioMAP Diversity Plus: 3C Assay for Monokine induced gamma interferon (MIG) Biomarker Activity (AID 2283021); settings: primary human endothelial cells (HUVEC); actives raise or lower the signal
# Method in brief: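 HUVEC, 3C system; 24 h chemical exposure; MIG by ELISA; bidirectional fit vs DMSO baseline.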
# [9] = BSK_3C_SRB: Viability Assessment in the BioMAP Diversity Plus: 3C Assay (AID 2283023); settings: primary human endothelial cells (HUVEC);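 further: fitted both ways against DMSO so a hit may be signal rise or drop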
# Method in brief: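 Cytotoxicity readout in parallel HUVEC 3C cultures: after 24 h compound exposure, cells fixed with 10% TCA, stained with 0.1% SRB and read at 560 nm. Gain or loss relative to DMSO fitted.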
# [10] = read-out: Matrix Metallopeptidase 1 (MMP1), MMP1 (gene 4312); test: BSK_BE3C_MMP1: BioMAP Diversity Plus: BE3C Assay for Matrix Metallopeptidase 1 (MMP1) Biomarker Activity (AID 2283024); settings: primary human bronchial epithelial cells; actives raise or lower the signal
# Method in brief: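 ELISA read-out of MMP1 in human lung bronchial epithelial primary cultures, 24 h post-dose; bidirectional curve fit vs DMSO baseline, gain or loss of signal scored.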
# [11] = BSK_3C_Vis: BioMAP Diversity Plus: 3C Assay for Morphology Visualization (AID 2283025); settings: primary human endothelial cells (HUVEC);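 further: fitted both ways so gain or loss versus DMSO counts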
# Method in brief: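 HUVEC, 3C system; light microscopy of morphology at 24 h post-dose. Bidirectional fit vs DMSO baseline. Secondary readout, background-control function.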
# [12] = read-out: Pselectin, SELP (gene 6403); test: BSK_4H_Pselectin: BioMAP Diversity Plus: 4H Assay for Pselectin Biomarker Activity (AID 2283026); settings: primary human endothelial cells (HUVEC); actives raise or lower the signal
# Method in brief: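 HUVEC, 24 h chemical exposure; P-selectin read by ELISA. Bidirectional curve fit vs DMSO baseline; gain or loss of signal scored.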
# [13] = BSK_BE3C_SRB: Viability Assessment in the BioMAP Diversity Plus: BE3C Assay (AID 2283028); settings: primary human bronchial epithelial cells
# Method in brief: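 Cytotoxicity read-out: SRB (0.1%) staining of TCA-fixed (10%) human lung bronchial epithelial cells, absorbance 560 nm, 24 h post-dosing. Curves fitted both directions relative to DMSO.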
# [14] = read-out: Thrombomodulin, THBD (gene 7056); test: BSK_3C_Thrombomodulin: BioMAP Diversity Plus: 3C Assay for Thrombomodulin Biomarker Activity (AID 2283029); settings: primary human endothelial cells (HUVEC); actives raise or lower the signal
# Method in brief: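 HUVEC, 3C conditions; compound 24 h; thrombomodulin by ELISA; bidirectional curve fit vs DMSO baseline; parallel SRB total-protein staining for cytotoxicity.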
# [15] = read-out: Urokinase-type plasminogen activator receptor (uPAR), PLAUR (gene 5329); test: BSK_4H_uPAR: BioMAP Diversity Plus: 4H Assay for Urokinase-type plasminogen activator receptor (uPAR) Biomarker Activity (AID 2283030); settings: primary human endothelial cells (HUVEC); actives raise or lower the signal
# Method in brief: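 uPAR level read by ELISA on HUVEC cultures (BioMAP 4H) 24 h post-dosing, analyzed for gain or loss relative to DMSO. Parallel SRB staining assessed overt cytotoxicity.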
# [16] = molecular target: human Thyroid Receptor alpha (THRa1), THRA (gene 7067) (UniProt P10827); test: ATG_THRa1_TRANS: Attagene TRANS-FACTORIAL HepG2 Assay for human Thyroid Receptor alpha (THRa1) (AID 2283014; active means hit-call score of the fitted dose curve at least 0.9, where 1 is the maximum)
# Sequence of human Thyroid Receptor alpha (THRa1), THRA (gene 7067) (P10827 whole entry, looked up, the tested form may be a part): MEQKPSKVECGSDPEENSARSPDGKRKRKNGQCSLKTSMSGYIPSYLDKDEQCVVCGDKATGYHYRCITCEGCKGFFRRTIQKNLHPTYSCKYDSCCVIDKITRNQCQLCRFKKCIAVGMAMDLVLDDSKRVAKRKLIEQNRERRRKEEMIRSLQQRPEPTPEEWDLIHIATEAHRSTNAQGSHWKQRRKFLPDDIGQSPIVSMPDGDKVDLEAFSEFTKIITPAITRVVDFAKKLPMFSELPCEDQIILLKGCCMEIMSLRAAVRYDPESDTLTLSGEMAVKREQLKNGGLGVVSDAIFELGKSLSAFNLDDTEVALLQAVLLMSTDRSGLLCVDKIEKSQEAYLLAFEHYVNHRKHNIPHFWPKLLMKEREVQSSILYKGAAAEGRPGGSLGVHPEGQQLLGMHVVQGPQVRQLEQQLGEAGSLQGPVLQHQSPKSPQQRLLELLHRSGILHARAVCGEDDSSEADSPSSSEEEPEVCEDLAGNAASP
# Method in brief: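 Transcripts from GAL4-UAS-driven reporters, measured after 24 h compound exposure by RT-PCR plus capillary electrophoresis of 6-FAM-labeled fragments, were fitted for gain of signal relative to DMSO. Cells: transiently transfected HepG2 expressing NR-Gal4 chimeras.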
# [17] = molecular target: human Vitamin D Receptor (VDR), VDR (gene 7421) (UniProt P11473); test: ATG_VDR_TRANS: Attagene TRANS-FACTORIAL HepG2 Assay for human Vitamin D Receptor (VDR) (AID 2283022; active means hit-call score of the fitted dose curve at least 0.9, where 1 is the maximum)
# Sequence of human Vitamin D Receptor (VDR), VDR (gene 7421) (P11473 whole entry, looked up, the tested form may be a part): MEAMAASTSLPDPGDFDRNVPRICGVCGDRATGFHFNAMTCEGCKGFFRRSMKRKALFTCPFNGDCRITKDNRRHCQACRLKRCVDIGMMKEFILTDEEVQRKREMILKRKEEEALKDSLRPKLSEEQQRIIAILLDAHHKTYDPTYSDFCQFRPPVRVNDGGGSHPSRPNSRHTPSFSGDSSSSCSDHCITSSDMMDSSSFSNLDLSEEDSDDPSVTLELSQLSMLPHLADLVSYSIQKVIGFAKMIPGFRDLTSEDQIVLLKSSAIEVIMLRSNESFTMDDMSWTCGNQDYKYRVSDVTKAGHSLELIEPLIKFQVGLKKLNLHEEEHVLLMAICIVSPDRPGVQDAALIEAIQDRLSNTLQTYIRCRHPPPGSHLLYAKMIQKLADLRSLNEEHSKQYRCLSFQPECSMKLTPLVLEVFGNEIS
# Method in brief: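 Transactivation by an exogenous VDR-Gal4 chimera in transiently transfected HepG2 cells was measured as reporter transcript level 24 hours after chemical treatment. RT-PCR products were analysed by capillary electrophoresis and fitted in the positive direction relative to DMSO.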
# Sequence of E-selectin (Homo sapiens) (P16581 whole entry, looked up): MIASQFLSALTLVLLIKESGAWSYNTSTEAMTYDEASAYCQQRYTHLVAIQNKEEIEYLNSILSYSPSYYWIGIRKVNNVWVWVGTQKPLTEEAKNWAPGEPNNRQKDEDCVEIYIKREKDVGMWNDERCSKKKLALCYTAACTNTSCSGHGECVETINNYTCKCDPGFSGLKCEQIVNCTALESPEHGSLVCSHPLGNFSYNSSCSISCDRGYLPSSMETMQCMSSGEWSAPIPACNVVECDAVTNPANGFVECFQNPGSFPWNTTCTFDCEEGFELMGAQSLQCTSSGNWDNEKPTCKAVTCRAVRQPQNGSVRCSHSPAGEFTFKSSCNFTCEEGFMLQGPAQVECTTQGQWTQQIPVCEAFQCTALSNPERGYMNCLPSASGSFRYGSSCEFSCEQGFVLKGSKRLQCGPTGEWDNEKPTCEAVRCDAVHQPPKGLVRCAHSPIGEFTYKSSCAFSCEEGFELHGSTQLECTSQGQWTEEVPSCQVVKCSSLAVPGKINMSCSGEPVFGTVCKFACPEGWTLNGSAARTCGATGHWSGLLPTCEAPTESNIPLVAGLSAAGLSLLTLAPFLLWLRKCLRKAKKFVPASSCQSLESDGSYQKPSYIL
compound,measurement,setting,value
N#CN=C1SCCN1Cc1ccc(Cl)nc1,outcome,[1],inactive
same,outcome,[2],inactive
same,outcome,[3],inactive
same,outcome,[4],inactive
same,outcome,[5],inactive
same,outcome,[6],inactive
same,outcome,[7],inactive
same,outcome,[8],inactive
same,outcome,[9],inactive
same,outcome,[10],inactive
same,outcome,[11],inactive
same,outcome,[12],inactive
same,outcome,[13],inactive
same,outcome,[14],inactive
same,outcome,[15],inactive
COc1ccc(-c2ccccc2)cc1NNC(=O)OC(C)C,outcome,[1],inactive
same,outcome,[2],inactive
same,outcome,[3],inactive
same,outcome,[4],inactive
same,outcome,[5],inactive
same,outcome,[6],inactive
same,outcome,[7],inactive
same,outcome,[8],inactive
same,outcome,[9],inactive
same,outcome,[10],inactive
same,outcome,[11],inactive
same,outcome,[12],inactive
same,outcome,[13],inactive
same,outcome,[14],inactive
same,outcome,[15],inactive
COC(=O)NC(=S)Nc1ccccc1NC(=S)NC(=O)OC,outcome,[16],inactive
same,AC50,[2],5.15 µM (active)
same,outcome,[3],inactive
same,outcome,[4],inactive
same,AC50,[5],5.32 µM (active)
same,AC50,[6],14.2 µM (active)
same,outcome,[7],inactive
same,outcome,[8],inactive
same,outcome,[17],inactive
same,outcome,[9],inactive
same,outcome,[10],inactive
same,outcome,[11],inactive
same,outcome,[12],inactive
same,outcome,[13],inactive
same,AC50,[14],10.8 µM (active)
same,outcome,[15],inactive
